Screening results deposited in PubChem BioAssay by National Center for Advancing Translational Sciences (NCATS).
Compounds with a hit are over-represented: about 2.4% of the library has one in this group of screens.
D2 antagonist – antagonists of human D2 dopamine receptor | P14416 | HEK293 TREx D2 cells, calcium flux, dopamine EC80 | inhibition, % at 10 µM | 2% of 340,000 active; in the data active = inhibition above about 30%; inactive = below that, where a call was filed; also: 0% is about no effect
Target sequence (P14416 whole entry, looked up): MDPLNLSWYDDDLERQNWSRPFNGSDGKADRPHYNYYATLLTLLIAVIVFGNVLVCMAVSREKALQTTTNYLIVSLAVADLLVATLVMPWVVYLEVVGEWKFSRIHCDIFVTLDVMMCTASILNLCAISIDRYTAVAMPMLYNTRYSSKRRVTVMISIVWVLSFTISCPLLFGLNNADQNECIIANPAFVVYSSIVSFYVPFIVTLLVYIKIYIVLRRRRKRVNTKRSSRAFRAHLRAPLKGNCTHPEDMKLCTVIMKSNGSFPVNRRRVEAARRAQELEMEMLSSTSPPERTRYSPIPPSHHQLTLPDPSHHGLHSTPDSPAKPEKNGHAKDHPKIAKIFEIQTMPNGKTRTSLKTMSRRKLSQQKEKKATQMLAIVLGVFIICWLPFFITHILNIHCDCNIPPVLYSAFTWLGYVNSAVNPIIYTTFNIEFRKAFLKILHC
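Measurement of antagonist activity uses fluorescent calcium dye in inducible HEK293 T-REx D2 cells: 10 s baseline, compound addition with 180 s read, EC80 dopamine addition with a further 180 s read.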
D2 PAM-1 – D2 dopamine receptor (human) potentiation. P14416. HEK293 T-REx D2, calcium flux, EC20 dopamine potentiation. potentiation, % at 10 µM. 0.34% of 340,000 active;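 active = potentiation over 3 SD above the plate norm, cut at about 30% in these data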; also: 0% is about no effect
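Cells plated with tetracycline inducer and held overnight at 30 C; calcium dye loaded 30–90 min at room temperature; baseline taken, compound added and read 180 s; EC20 dopamine then added and read 180 s.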
D2 ag-1 – agonists of human D2 dopamine receptor | HEK293 T-REx D2 cells, calcium flux agonist mode | activation, % at 2 µM | 0.53% of 340,000 active | AID 485358;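 active = activation over 3 SD above normal in the single-dose calcium agonist read, cut at about 30% in these data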; also: 0% is about no effect
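HEK293 Trex D2 cells, tetracycline-induced, o/n 30 C 5% CO2; no-wash Ca dye, RT 30–90 min; 10-cycle baseline, 23 nl cpd added, kinetic Ca read 180 s; agonist hits = positive Ca response.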
D2 PAM-2 – human D2 receptor positive allosteric modulation. DiscoveRx D2 beta-arrestin cells, luminescence, 90 min; 100% = 57 uM dopamine signal. potentiation, % (test concentration not listed). 0.23% of 360,000 active. AID 624464; in the data active = potentiation above about 50%; inconclusive = mostly about 30% to 49%
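PathHunter beta-arrestin assay in DiscoveRx D2 cells. Compounds were added with an EC20 of dopamine (50 nM final) for 90 min at 37 deg C. Luminescence was read 1 h after detection reagent, with 57 uM dopamine as the EC100 control.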
D2 ag-2 – human D2 receptor agonism in beta-arrestin assay; P14416; activation, % (test concentration not listed); 0.084% of 360,000 active; DiscoveRx PathHunter D2 beta-arrestin, luminescence, 90 min; 100% = 57 uM dopamine signal; in the data active = activation above about 40%; inconclusive = between about 15% and that limit
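DiscoveRx PathHunter D2 beta-arrestin cells (2,100/well) attached overnight, then compound-stimulated 90 min at 37 C in HBSS/10 mM HEPES/0.1% Tween-20 buffer; beta-galactosidase complementation read by luminescence after 1 h at ambient temperature. Dopamine 57 uM final (EC100) as control.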
* hit, by the source's call; ? = inconclusive; . = no result shown.

SMILES | D2 antagonist | D2 PAM-1 | D2 ag-1 | D2 PAM-2 | D2 ag-2
CCOC(=O)CC1Sc2ccccc2NC1=O (centres undefined) | -11 | 18 | . | -4 | -4
CCCCOc1ccc(C(=O)Nc2ccc3c(c2)CCCN3S(=O)(=O)c2ccc(C)cc2)cc1 | . | 2 | 1 | . | .
COc1ccccc1C(C)NCC(=O)NCc1ccc(C)cc1 (centres undefined) | 37* | -28 | 0 | -16 | 1
CC(=O)Nc1ccc(S(=O)(=O)N2CCN(Cc3ccccn3)CC2)cc1 | 23 | 1 | 4 | -10 | -1
Cc1cccc(Cn2c(=O)n(Cc3ccccc3)c(=O)c3sc4ccccc4c32)c1 | . | 15 | 0 | . | .
Cc1oc(-c2ccccc2Cl)nc1CSc1nc2c(c(=O)[nH]1)CCC2 | 35* | 5 | 0 | 9 | 14
Cc1cc2cc(CNC(=O)c3cccs3)ccc2n1C | 1 | -12 | 52* | -7 | -2
CCC(C)NC(=O)CSc1nc2cc3c(cc2c(=O)n1CCCCCC(=O)NCc1ccc(OC)cc1)OCO3 (centres undefined) | . | 7 | 0 | . | .
O=C(CSc1ccc(S(=O)(=O)N2CCCCC2)cn1)Nc1ccccc1Br | 3 | 10 | -1 | 1 | 41*
O=C(CN1CCN(c2ccccn2)CC1)Nc1ccccc1 | 31* | 8 | 1 | -11 | 6
COCCn1c(=S)[nH]c2cc(C(=O)N3CCN(c4cccc(Cl)c4)CC3)ccc2c1=O | . | . | . | -28 | 7
COc1ccc2ccc3c(c2c1)N=CC1(O3)N(C)c2ccccc2C1(C)C (centres undefined) | 2 | 9 | 1 | 71* | 13
Cc1ccc(S(=O)(=O)N(C)C)cc1NC(=O)CCCNC(=O)c1ccc(Cl)cc1 | 41* | -43 | -1 | -20 | -2
COc1cccc(CNC(=O)CN2C(=O)COc3ccc(S(=O)(=O)Nc4ccccc4)cc32)c1 | . | 0 | 0 | . | .
COc1ccc(N2C(=O)CCC2=O)cc1 | 34* | 17 | 0 | 4 | -2
Cc1nn(C)c(C)c1S(=O)(=O)N1CCC(C(=O)NC2CCCCCC2)CC1 | 33* | 1 | 1 | -6 | 0
N#CC1(NC(=O)COC(=O)C2=COCCO2)CCCCC1 | 50* | 3 | 0 | -4 | -5
CNS(=O)(=O)c1cn(CC(=O)Nc2cccc(C(F)(F)F)c2)cc1S(=O)(=O)NC | . | 2 | 0 | . | .
O=C1c2ccccc2NC(c2cccs2)N1NS(=O)(=O)c1ccccc1 (centres undefined) | 7 | 3 | 0 | -1 | -2
O=C(CSc1nc(N2CCOCC2)nc(N2CCOCC2)n1)Nc1ccc(Cl)cc1Cl | 33* | 1 | 1 | -7 | -5
CC(C)(C)c1ccc(NC(=O)c2ccccc2)c([N+](=O)[O-])c1 | 15 | 33* | 3 | -6 | -3
CCOc1ccc(NS(=O)(=O)c2cccc(C(=O)NCC3(N(C)C)CCCCC3)c2)cc1 | 6 | 1 | 1 | -32 | -1
C=CCn1c(=NC(=O)c2ccccc2[N+](=O)[O-])sc2cc(S(C)(=O)=O)ccc21 | 3 | 13 | -1 | 71* | ?
COc1ccc(C(=O)NCCn2cc(SCc3ccc(C(F)(F)F)cc3)c3ccccc32)cc1OC | . | 2 | 1 | . | .
O=C1COc2ccc(C(=O)COC(=O)c3ccc([N+](=O)[O-])cc3Cl)cc2N1 | 3 | -13 | 1 | 51* | ?
SMILES | D2 antagonist | D2 PAM-1 | D2 ag-1 | D2 PAM-2 | D2 ag-2
COc1ccc(C(=O)NCCNC(C)=O)cc1S(=O)(=O)NCc1ccc(Cl)cc1 | 0 | 14 | 1 | -6 | -2
CC(=O)Nc1cc2c(cc1C(=O)c1ccc(C)cc1)OCCO2 | 34* | -6 | 1 | -2 | -3
Clc1ccc(OCCOCCN2CCCCC2)c(Br)c1 | 77* | -25 | 1 | 6 | 1
COc1cc(NC(=O)C2CCC(=O)N2S(=O)(=O)c2ccc(C)cc2)cc(OC)c1 (centres undefined) | 5 | -13 | 0 | -10 | 3
CCOc1ccc(OCCSc2ccc(S(=O)(=O)N3CCN(C)CC3)cn2)cc1 | 30* | -1 | 1 | 1 | -2
CCOc1ccc(CCNC(=O)c2nn(C)c3c2CSc2ccc(C)cc2-3)cc1OCC | . | 0 | . | . | .
O=c1[nH]c(CN2CCN(S(=O)(=O)/C=C/c3ccccc3)CC2)nc2ccccc12 | -35 | -7 | 0 | 4 | 0
O=C(CN(c1ccccc1)S(=O)(=O)c1ccc(Cl)cc1)Nc1cccnc1 | 34* | -33 | 1 | -11 | -3
Cn1c(-c2ccc(Br)cc2)cnc1NCc1cccnc1 | 43* | 14 | 0 | -29 | -5
COc1ccc(NC(=O)c2c(C)oc3ccc(O)c(CN4CCN(Cc5ccccc5)CC4)c23)cc1 | . | -14 | 0 | . | .
COc1ccc(OC)c(S(=O)(=O)NCc2cn3c(C)csc3n2)c1 | . | -20 | . | -13 | -3
CN1CCCC(CN2c3ccccc3Sc3ccccc32)C1 (centres undefined) | . | . | . | -32 | -1
CCOC(=O)c1cnc(-n2nc(C)cc2C)nc1Nc1ccccc1OC | 6 | 9 | 0 | . | .
O=C1CC(N2CCN(c3ccccc3)CC2)C(=O)N1c1cccc(Br)c1 (centres undefined) | 2 | 37* | 1 | -4 | -6
O=C(COC(=O)/C=C/c1ccc(Cl)cc1)NC(=O)NCc1ccccc1 | 44* | 1 | 1 | -11 | 5
Cc1cccc(C(=O)OCC(=O)NN2C(=O)NC3(CCC(C)CC3)C2=O)c1O (centres undefined) | 31* | 6 | 0 | 6 | 0
Cc1cc(N2CCN(Cc3nc(-c4ccc(F)cc4)oc3C)CC2)cc(C)n1 | 18 | -1 | 0 | -10 | -3
Cc1c(C(=O)Nc2ccc3c(c2)OCO3)sc2nc(-c3ccccc3)cn12 | 67* | . | 0 | -14 | -1
CCOC(=O)Cn1nc(-c2ccccc2)c2ccccc2c1=O | -3 | -4 | -1 | -11 | -1
Cc1cccc(N2CCN(CC(O)COc3ccccc3)CC2)c1 (centres undefined) | . | . | . | -17 | 3
Cc1cc(Br)cn2c(Cc3cccc(F)c3)c(-c3ccc(Cl)cc3)nc12 | . | . | . | -5 | -6
O=C(COC(=O)c1ccc([N+](=O)[O-])o1)NCc1ccccc1 | . | . | . | 22 | 4
CCOc1ccc(Br)cc1S(=O)(=O)N1CCCC1 | 54* | 0 | 0 | -3 | 0
O=C(NCCCNCCCNC(=O)c1ccccn1)c1ccccn1 | 74* | 4 | 0 | -25 | -1
CC(C)c1ccc(N(C(=O)CNC(=O)c2ccco2)C(C(=O)NC2CCCC2)c2ccncc2)cc1 (centres undefined) | 31* | -10 | 0 | -14 | -6
CC1=C(C(=O)Nc2cccc(C(=O)NC(C)C)c2)SCCO1 | 14 | 1 | -1 | 3 | 5
Cc1nn(CC(=O)NCc2ccc(N(C)C)cc2)c(=O)c2nn(-c3ccccc3)c(C)c12 | . | 3 | 0 | . | .
COC(=O)c1cc2sccc2n1Cc1ccc(F)cc1Cl | . | -3 | 1 | . | .
N#CC1=C(c2ccccc2)/C(=C/c2ccccc2)OC1=O | 35* | 9 | 2 | -13 | 0
